Screening data from PubChem BioAssay.
HDAC3 inh = inhibitors of human histone deacetylase 3 | recombinant HDAC3, fluorogenic peptide/trypsin coupled, fluorescence | inhibition, % at 8.3 µM | 320,000 tested, 0.15% active; in the data active = inhibition above about 26%, passing the limit was not always enough; inconclusive = no clear call, values can overlap the other calls
Efflux pump mplx = blocks antifungal efflux pumps in multiplex yeast assay | S. cerevisiae Candida pump triplex, Nile Red efflux | inhibition, % at 10 µM | 330,000 tested, 0.44% active | AID 485275;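 active = plate passing quality check with inhibition over a set limit, or well fluorescence over plate mean plus 4 SD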;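 also: Nile Red retained in pooled yeast measured as flow cytometry median fluorescence; 0% = buffer negative control and 100% = Enniatin B positive control; higher means more Nile Red kept so more efflux inhibition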
ALR inh = inhibitors of human sulfhydryl oxidase ALR; inhibition, % (concentration not given with the values); P55789; 290,000 tested, 3.8% active; purified ALR, DTT oxidation, H2O2 HRP-luminol luminescence;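 active = mean replicate inhibition above about 79%, with every replicate also reaching it, limit read from the data; inconclusive = only one of the two criteria met; inactive = mean below limit and not every replicate reaching it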
Rce1 inhib = yeast Ras-converting enzyme inhibition; 290,000 tested, 0.27% active; calls only; yeast membranes, quenched prenylated peptide cleavage fluorescence; Q03530;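 active = fall in fluorescence gain of 50% or more versus controls, with final raw signal at or below 3038400; inconclusive = same 50% fall but final raw signal above 3038400; inactive = fall in fluorescence gain under 50%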;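 also: plate controls were neutral control wells for no effect and wells lacking membranes for full effect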
GRK2 inh = blocks RNA aptamer binding to human GRK2; inhibition of aptamer binding, % at 10 µM; 330,000 tested, 0.59% active; bead flow cytometry, FAM-aptamer displacement from GRK2; P25098; AID 488847;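 active = inhibition of aptamer binding above 40%, roughly 3 SD of noise, on plates passing a quality check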;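 also: median bead fluorescence of bound FAM aptamer so fluorescent compounds give negative values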
Target sequence (P25098 whole entry, looked up): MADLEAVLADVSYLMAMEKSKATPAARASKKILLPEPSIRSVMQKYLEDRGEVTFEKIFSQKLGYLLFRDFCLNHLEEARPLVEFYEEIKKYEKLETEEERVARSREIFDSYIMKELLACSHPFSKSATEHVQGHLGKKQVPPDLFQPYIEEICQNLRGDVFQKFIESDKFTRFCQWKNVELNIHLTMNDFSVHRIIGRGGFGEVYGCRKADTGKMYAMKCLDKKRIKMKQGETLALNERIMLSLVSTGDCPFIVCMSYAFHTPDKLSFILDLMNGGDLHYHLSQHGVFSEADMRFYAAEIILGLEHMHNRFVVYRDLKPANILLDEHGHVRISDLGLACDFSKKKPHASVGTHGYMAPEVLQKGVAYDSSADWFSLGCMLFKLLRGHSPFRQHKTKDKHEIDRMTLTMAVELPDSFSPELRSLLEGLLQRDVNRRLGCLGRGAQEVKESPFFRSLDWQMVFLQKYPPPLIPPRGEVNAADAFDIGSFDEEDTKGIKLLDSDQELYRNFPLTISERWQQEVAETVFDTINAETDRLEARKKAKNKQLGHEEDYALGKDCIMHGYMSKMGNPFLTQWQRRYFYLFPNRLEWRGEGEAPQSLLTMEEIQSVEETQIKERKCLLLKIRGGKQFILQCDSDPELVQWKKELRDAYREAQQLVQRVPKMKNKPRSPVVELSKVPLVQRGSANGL
Rtt109 HAT inh = C. albicans Rtt109 histone acetyltransferase inhibition; Q5AAJ8; purified Rtt109/Vps75, ThioGlo CoA-SH fluorescence, 4 h; inhibition, % at 34.9 µM; 330,000 tested, 0.16% active;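 active = inhibition of at least 50% in every replicate; inconclusive = best replicate reaches 50% inhibition but some replicates fall short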
Starred values were filed as active, the others as inactive. A selection: hits, their analogues and other compounds. The true share with any hit is near 4.5%.

What do the screens show for `CC(C)c1ccc(NC2CCCN(C(=O)c3cccs3)C2)cc1` (stereo not drawn)?
HDAC3 inh: 1; Efflux pump mplx: 0; ALR inh: 99*; Rce1 inhib: inactive; GRK2 inh: 12; Rtt109 HAT inh: -13

What do the screens show for `Cc1cc(C)nc(SCC(=O)c2ccc(O)c(O)c2)n1`?
HDAC3 inh: 1; Efflux pump mplx: 0; ALR inh: 18; Rce1 inhib: inactive; GRK2 inh: 8; Rtt109 HAT inh: 4

What do the screens show for `CCN1C=CC(=C2C(=O)c3ccccc3C2=O)C=C1`?
HDAC3 inh: -6; Efflux pump mplx: 0; ALR inh: -9; Rce1 inhib: inactive; GRK2 inh: 0; Rtt109 HAT inh: 80*

Results for CCOC(=O)C1CCCN(Cc2c(F)cccc2Cl)C1 (stereo not drawn) ?
HDAC3 inh: 9; Efflux pump mplx: 0; ALR inh: 99*; Rce1 inhib: inactive; GRK2 inh: 4; Rtt109 HAT inh: 0

What do the screens show for `CC(=O)N1CCN(c2ccc(NCc3ccc(-c4ccc(Br)cc4)o3)cc2)CC1`?
HDAC3 inh: 9; Efflux pump mplx: 0; ALR inh: 63; GRK2 inh: 1; Rtt109 HAT inh: -12

What do the screens show for `O=C(CSc1ncnc2scc(-c3ccc(F)cc3)c12)c1ccc2c(c1)OCCO2`?
HDAC3 inh: 81*; Efflux pump mplx: 0; ALR inh: -3; Rce1 inhib: inactive; GRK2 inh: 1; Rtt109 HAT inh: -3

How did CCN(CC)S(=O)(=O)c1ccc(NC(=O)COC(=O)c2ccc(NC(=O)CC#N)cc2)cc1 do in these assays?
HDAC3 inh: 2; Efflux pump mplx: 0; ALR inh: 99*; Rce1 inhib: inactive; GRK2 inh: 3; Rtt109 HAT inh: -3

What do the screens show for `O=C(O)c1ccccc1CC(CCc1ccccc1)C(=O)O` (stereo not drawn)?
Rtt109 HAT inh: -4

Results for CCCn1nc(C(=O)NNC(=O)CSC(C)C(=O)Nc2cc(C)on2)c2ccccc2c1=O (stereo not drawn) ?
HDAC3 inh: -1; Efflux pump mplx: 0; ALR inh: -14; Rce1 inhib: inactive; GRK2 inh: 0; Rtt109 HAT inh: 20

How did CCN(CCNC(=O)Cn1c(=O)sc2ccccc21)c1ccccc1 do in these assays?
HDAC3 inh: -1; Efflux pump mplx: 0; ALR inh: 98*; Rce1 inhib: inactive; GRK2 inh: 2; Rtt109 HAT inh: 3

Results for Cc1ccc(C(=O)c2c3ccc(C(F)(F)F)cc3[n+]([O-])n2CCCC(N)=O)cc1 ?
HDAC3 inh: 1; Efflux pump mplx: 0; ALR inh: 10; Rce1 inhib: active; GRK2 inh: 1; Rtt109 HAT inh: 1

What do the screens show for `COc1ccccc1CN(C)C(=O)COC(=O)c1cc(C)oc1C`?
Rtt109 HAT inh: 6

What do the screens show for `COc1ccc(C(CNC(=O)C(CC(C)C)NS(=O)(=O)c2ccc(C)cc2)N2CCOCC2)cc1` (stereo not drawn)?
HDAC3 inh: -8; Efflux pump mplx: 0; ALR inh: -2; Rce1 inhib: inactive; GRK2 inh: 0; Rtt109 HAT inh: 12

What do the screens show for `CCCc1nnc(SCC(=O)Nc2ccc(NC(C)=O)cc2)n1-n1cccc1`?
HDAC3 inh: -6; Efflux pump mplx: 0; ALR inh: 0; Rce1 inhib: inactive; GRK2 inh: 0; Rtt109 HAT inh: -6

How did C/C(=N\Nc1cccc2cccnc12)c1ccc[nH]1 do in these assays?
HDAC3 inh: 3; Efflux pump mplx: 0; ALR inh: 96*; Rce1 inhib: inactive; GRK2 inh: 0; Rtt109 HAT inh: 2

What do the screens show for `O=C1CCCN1CC(O)CS(=O)(=O)c1ccccc1` (stereo not drawn)?
HDAC3 inh: -1; Efflux pump mplx: 0; ALR inh: -3; Rce1 inhib: active; GRK2 inh: 3; Rtt109 HAT inh: 0

Results for N#Cc1c(Nc2ccccc2)s[nH]c1=O ?
HDAC3 inh: 1; Efflux pump mplx: 0; Rce1 inhib: inactive; GRK2 inh: 3; Rtt109 HAT inh: 111*

What do the screens show for `COc1ccc(N/C=C/C(=C(C#N)C#N)N(C)C)cc1`?
HDAC3 inh: 9; Efflux pump mplx: 0; ALR inh: 0; GRK2 inh: 1; Rtt109 HAT inh: -8

Results for CCOC(=O)CSc1nc2ccccc2c(=O)n1C1CCCC1 ?
HDAC3 inh: -5; Efflux pump mplx: 0; ALR inh: -7; Rce1 inhib: inactive; GRK2 inh: 5; Rtt109 HAT inh: 1

How did O=C(CCc1[nH]c2ccccc2c1Sc1ccccc1)NCCO do in these assays?
HDAC3 inh: 0; Efflux pump mplx: 0; ALR inh: 99*; Rce1 inhib: inactive; GRK2 inh: 0; Rtt109 HAT inh: 6

What do the screens show for `Cn1ncc2c(NCc3ccccc3)ncnc21`?
HDAC3 inh: -3; Efflux pump mplx: 0; ALR inh: -1; Rce1 inhib: inactive; GRK2 inh: 1; Rtt109 HAT inh: -3

Results for CN(CC1CCOCC1)C(=O)CC1C(=O)NCCN1C/C=C/c1ccccc1 (stereo not drawn) ?
HDAC3 inh: -13; Efflux pump mplx: 0; ALR inh: -3; Rce1 inhib: inactive; GRK2 inh: 0; Rtt109 HAT inh: -4

Results for CCOC(=O)N1CCC(NC(=O)CS(=O)(=O)Cc2nc(-c3ccc(C)cc3)oc2C)CC1 ?
HDAC3 inh: 1; Efflux pump mplx: 0; ALR inh: 3; Rce1 inhib: inactive; GRK2 inh: 0; Rtt109 HAT inh: 4

How did COc1cc(C(=O)NC(=S)NNC(=O)c2cnccn2)cc(OC)c1OC do in these assays?
HDAC3 inh: -2; Efflux pump mplx: 0; ALR inh: 96*; Rce1 inhib: inactive; GRK2 inh: 3; Rtt109 HAT inh: -1

What do the screens show for `CSc1nsc(SCC(=O)Nc2ccc3c(c2)OCCO3)n1`?
HDAC3 inh: 6; Efflux pump mplx: 0; ALR inh: 98*; Rce1 inhib: inactive; GRK2 inh: 0; Rtt109 HAT inh: 2

Results for CC(C)(C)OC(=O)N1CCC(C(=O)Nc2ccc3c(c2)CCC3)CC1 ?
HDAC3 inh: 4; Efflux pump mplx: 0; GRK2 inh: 0; Rtt109 HAT inh: 23

What do the screens show for `CCOc1cc(CNc2ccccc2SC)ccc1O`?
HDAC3 inh: -2; Efflux pump mplx: 0; ALR inh: 80*; Rce1 inhib: inactive; GRK2 inh: 0

Results for COc1ccc(C(=O)NC(=S)NNC(=O)c2ccco2)cc1 ?
HDAC3 inh: 3; Efflux pump mplx: 0; ALR inh: 100*; GRK2 inh: 0; Rtt109 HAT inh: -12

How did COc1ccccc1C(=O)C1CCCN(C(=O)CCn2cnnn2)C1 (stereo not drawn) do in these assays?
Efflux pump mplx: 0; Rce1 inhib: inactive; GRK2 inh: 0; Rtt109 HAT inh: 49
